Laboratory results taken from PubChem BioAssay.
Active and inactive are the calls of the source.

How the values were obtained:
[1] = binders of probe aFSTL3 on microarray, primary screen, stem cell growth factor project, biochemical, small-molecule microarray, fluorescence 635/667 (AID 1064); details: higher = more signal;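 also: measures binding of the biotinylated anti-FSTL3 antibody to printed compounds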
[2] = binders from COS7 lysate, DM2A8 probe, primary screen, torsin A project, cell lysate, small-molecule microarray, fluorescence 635/667 (AID 1065); details: higher = more signal, COS7 lysate expressing mutant human TOR1A
[3] = binders of probe aFGF2 on microarray, primary screen, stem cell growth factor project, biochemical, small-molecule microarray, fluorescence 635/667 (AID 1067); details: higher = more signal;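 also: measures binding of biotinylated aFGF2 protein to printed compounds on slides; z-score merges feature fluorescence and signal-to-noise across triplicate slides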
[4] = binders of probe aFGF10 on microarray, primary screen, stem cell growth factor project, biochemical, small-molecule microarray, fluorescence 635/667 (AID 1071); details: higher = more signal;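 also: score merges 667 nm spot intensity and signal to noise from triplicate slides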
[5] = molecular target: Neurogenic locus notch homolog protein 2 (Homo sapiens) (UniProt Q04721); experiment: Notch2 binders on small-molecule microarrays, primary screen, biochemical, small-molecule microarray, 635 nm fluorescence, stem cell growth factors (AID 1073); details: Notch2 binding, higher = more signal
[6] = molecular target: Pro-neuregulin-1, membrane-bound isoform (Homo sapiens) (UniProt Q02297); experiment: NRG1 binders on small-molecule microarrays, primary screen, psychiatric disease protein project, biochemical, small-molecule microarray, fluorescence 635/667 (AID 1075); details: NRG1 binding, 635 nm fluorescence, higher = more signal;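 also: score combines 667 nm spot fluorescence with signal to noise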
[7] = tested on: Neuregulin-1 EGF-like domain; experiment: binders of neuregulin-1 EGF-like domain, primary screen, biochemical, small-molecule microarray, 635 nm fluorescence (AID 1081); details: small-molecule microarray binding, higher = more signal;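 also: binding of the protein to compounds printed on small-molecule microarray slides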
[8] = FRG1 promoter luciferase signal modulators, primary screen, FRG1 inhibition for FSHD, cell-based, C2C12 myotubes, firefly/Renilla luciferase, luminescence (AID 1084); details: higher = more signal, called active from +8 up or from −8 down
[9] = binders of probe aFST on microarray, primary screen, stem cell growth factor project, biochemical, small-molecule microarray, fluorescence 635/667 (AID 1086); details: higher = more signal;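 also: score merges 667 nm fluorescence with signal-to-noise of each printed compound spot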
[10] = binders of probe aHhip on microarray, primary screen, stem cell growth factor project, biochemical, small-molecule microarray, fluorescence 635/667 (AID 1087); details: higher = more signal;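 also: score merges spot fluorescence at 667nm with spot signal to noise ratio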

Sequence of Pro-neuregulin-1, membrane-bound isoform (Homo sapiens) (Q02297 whole entry, looked up, the tested form may be a part, canonical isoform): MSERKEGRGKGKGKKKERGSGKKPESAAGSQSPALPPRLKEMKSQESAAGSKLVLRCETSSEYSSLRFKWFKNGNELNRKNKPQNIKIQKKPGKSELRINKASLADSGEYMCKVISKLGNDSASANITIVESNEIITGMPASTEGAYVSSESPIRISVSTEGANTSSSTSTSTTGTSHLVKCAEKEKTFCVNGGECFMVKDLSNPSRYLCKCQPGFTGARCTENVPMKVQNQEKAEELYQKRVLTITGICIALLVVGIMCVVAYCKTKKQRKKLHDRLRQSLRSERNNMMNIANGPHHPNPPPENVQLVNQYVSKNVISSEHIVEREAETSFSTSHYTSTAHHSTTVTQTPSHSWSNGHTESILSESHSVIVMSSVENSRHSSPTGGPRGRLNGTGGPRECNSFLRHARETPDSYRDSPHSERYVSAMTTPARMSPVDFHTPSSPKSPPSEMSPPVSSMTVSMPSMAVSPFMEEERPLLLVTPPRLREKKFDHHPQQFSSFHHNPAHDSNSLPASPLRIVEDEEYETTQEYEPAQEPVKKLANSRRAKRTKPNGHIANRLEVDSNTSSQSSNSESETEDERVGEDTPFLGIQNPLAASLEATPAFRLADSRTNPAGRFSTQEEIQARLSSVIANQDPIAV
Sequence of Neurogenic locus notch homolog protein 2 (Homo sapiens) (Q04721 whole entry, looked up, canonical isoform): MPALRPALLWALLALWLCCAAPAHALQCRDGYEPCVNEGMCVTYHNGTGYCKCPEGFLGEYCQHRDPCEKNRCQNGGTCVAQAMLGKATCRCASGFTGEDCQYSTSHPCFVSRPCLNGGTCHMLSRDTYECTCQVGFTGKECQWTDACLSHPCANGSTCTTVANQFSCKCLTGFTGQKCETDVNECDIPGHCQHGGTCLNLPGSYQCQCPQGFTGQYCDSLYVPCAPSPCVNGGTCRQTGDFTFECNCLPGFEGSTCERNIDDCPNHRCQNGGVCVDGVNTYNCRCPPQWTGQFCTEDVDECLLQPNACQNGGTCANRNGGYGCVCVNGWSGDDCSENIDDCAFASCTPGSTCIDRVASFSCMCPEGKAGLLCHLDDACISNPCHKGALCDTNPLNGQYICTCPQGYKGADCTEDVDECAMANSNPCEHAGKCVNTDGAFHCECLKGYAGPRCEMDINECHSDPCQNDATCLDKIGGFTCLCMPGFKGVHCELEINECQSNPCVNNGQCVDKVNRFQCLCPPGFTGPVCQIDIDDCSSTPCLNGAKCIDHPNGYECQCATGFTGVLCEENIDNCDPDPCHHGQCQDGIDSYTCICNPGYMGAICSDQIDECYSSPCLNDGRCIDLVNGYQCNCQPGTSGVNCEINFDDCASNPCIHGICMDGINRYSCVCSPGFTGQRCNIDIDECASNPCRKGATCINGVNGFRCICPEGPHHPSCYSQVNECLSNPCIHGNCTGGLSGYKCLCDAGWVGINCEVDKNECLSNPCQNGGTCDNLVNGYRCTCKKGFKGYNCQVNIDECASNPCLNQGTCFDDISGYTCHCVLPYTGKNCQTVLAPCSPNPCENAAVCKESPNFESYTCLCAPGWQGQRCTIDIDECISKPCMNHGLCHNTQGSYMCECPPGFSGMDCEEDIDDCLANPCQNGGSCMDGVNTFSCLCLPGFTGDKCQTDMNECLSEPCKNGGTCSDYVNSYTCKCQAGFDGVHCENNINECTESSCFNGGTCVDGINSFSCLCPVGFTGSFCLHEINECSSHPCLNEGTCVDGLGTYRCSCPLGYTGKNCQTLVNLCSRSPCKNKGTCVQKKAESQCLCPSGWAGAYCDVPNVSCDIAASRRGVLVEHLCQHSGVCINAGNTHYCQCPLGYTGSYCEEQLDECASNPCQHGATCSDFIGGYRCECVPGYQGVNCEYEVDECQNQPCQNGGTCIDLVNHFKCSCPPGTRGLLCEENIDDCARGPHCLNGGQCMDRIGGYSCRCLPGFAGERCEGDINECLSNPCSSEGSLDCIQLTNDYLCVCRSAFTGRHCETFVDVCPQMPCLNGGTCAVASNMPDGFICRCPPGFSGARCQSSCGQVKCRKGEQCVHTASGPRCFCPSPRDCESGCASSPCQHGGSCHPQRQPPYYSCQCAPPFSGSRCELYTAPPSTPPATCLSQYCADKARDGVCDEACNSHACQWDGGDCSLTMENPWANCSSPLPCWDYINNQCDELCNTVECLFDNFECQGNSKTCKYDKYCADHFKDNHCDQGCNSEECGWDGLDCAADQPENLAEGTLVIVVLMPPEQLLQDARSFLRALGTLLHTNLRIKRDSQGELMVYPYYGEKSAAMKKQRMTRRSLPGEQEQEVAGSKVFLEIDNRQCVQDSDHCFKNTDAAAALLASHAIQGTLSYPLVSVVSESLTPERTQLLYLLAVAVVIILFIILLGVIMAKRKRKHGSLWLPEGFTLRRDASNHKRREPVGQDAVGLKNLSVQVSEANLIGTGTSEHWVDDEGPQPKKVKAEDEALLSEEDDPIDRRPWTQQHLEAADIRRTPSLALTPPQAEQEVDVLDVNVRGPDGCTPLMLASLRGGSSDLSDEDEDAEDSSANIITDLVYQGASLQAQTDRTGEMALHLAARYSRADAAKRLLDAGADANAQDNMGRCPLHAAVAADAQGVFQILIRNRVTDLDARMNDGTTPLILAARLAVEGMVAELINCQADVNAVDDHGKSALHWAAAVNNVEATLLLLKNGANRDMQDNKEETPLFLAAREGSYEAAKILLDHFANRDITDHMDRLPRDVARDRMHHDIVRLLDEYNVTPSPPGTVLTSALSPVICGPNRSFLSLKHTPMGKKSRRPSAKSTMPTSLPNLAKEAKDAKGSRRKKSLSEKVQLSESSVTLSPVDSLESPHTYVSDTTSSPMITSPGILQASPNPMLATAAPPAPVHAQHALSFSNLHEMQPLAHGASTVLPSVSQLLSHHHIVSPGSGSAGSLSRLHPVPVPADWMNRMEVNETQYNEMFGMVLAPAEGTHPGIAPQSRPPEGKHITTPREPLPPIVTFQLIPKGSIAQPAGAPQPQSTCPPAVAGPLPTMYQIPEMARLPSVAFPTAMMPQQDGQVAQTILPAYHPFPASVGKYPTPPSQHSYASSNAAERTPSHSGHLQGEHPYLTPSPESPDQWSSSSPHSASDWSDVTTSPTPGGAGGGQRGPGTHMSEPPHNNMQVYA

| Structure (SMILES) | composite z-score [1] | composite z-score [2] | composite z-score [3] | composite z-score [4] | composite z-score [5] | composite z-score [6] | composite z-score [7] | z-score [8] | composite z-score [9] | composite z-score [10] |
| --- | --- | --- | --- | --- | --- | --- | --- | --- | --- | --- |
| COc1ccc([Si](C)(C)[C@@H]2[C@@H](CC(=O)N3Cc4ccccc4C[C@H]3CO)O[C@]3(C(=O)N(Cc4cccc(N5CCC5=O)c4)c4ccccc43)[C@H]2C)cc1 | -0.0762 | 0.3 | -0.07 | 0.507 | 0.596 | 0.592 | 1.22 | -1.07 (inactive) | 0.113 | 0.35 |
| COCCOC(=O)N1C(=O)[C@@]2(c3ccccc31)[C@H](C(N)=O)[C@H]1C(=O)O[C@H](c3ccccc3)[C@H](c3ccccc3)N1[C@@H]2c1ccc(O)cc1 | 0.0458 | 0.209 | 0.0709 | 0.166 | -0.248 | 1.32 | 1.24 | -0.939 (inactive) | -0.404 | 0.0215 |
| COC(=O)c1c2oc(c1C(=O)OC)C(=O)NC1(CCCCC1)c1cn(nn1)C[C@H](Cc1ccccc1)NC(=O)N[C@H](CO)CC2 | -0.414 | -0.0111 | -0.13 | 0.117 | 0.531 | 1.49 | 1.11 | -0.553 (inactive) | -0.224 | 0.0373 |
| CC(C)=CCCC(C)=CC(O)C1C=CC2C(=O)N(c3ccccc3)C(=O)C2N1Nc1ccc(C(C)C)cc1 (stereo not given) | -0.345 | -0.687 | 0.0218 | 0.249 | 1.21 | 1.63 | 1.06 | 0.821 (inactive) | 1.07 | -0.13 |
| CO[C@H]1O[C@H](CO)[C@@H](OC(=O)Nc2ccc(Oc3ccccc3)cc2)[C@H](OC(=O)Nc2ccc3c(c2)OCO3)[C@@H]1OC(=O)Nc1ccc2c(c1)OCO2 | 0.154 | 0.333 | -0.0493 | 1.22 | 1.55 | 0.516 | 1.09 | -0.0746 (inactive) | 0.8 | 0.28 |
| C=C(CCCC)/C(=C/C[C@H](OC(=O)c1ccncc1)c1ccc(OCCO)cc1)c1cc(C(=O)OC)ccc1OC | -0.126 | 0.123 | -0.031 | 1.15 | 0.563 | 0.348 | 1.01 | 31.6 (active) | -0.348 | -0.195 |
| CCCNC(=O)[C@@]1(Sc2ccc(C)cc2)CC(=O)N(Cc2ccccc2C(F)(F)F)[C@@H]1c1ccc(CO)cc1I | -0.0981 | 2.46 | -0.0583 | -0.0686 | 0.267 | 1.22 | 1.07 | -0.267 (inactive) | 0.574 | -0.0346 |
| C=C[C@H](C)[C@@H](OC(=O)Nc1ccc(SC)cc1)c1ccc(O)c2ccccc12 | -0.151 | 0.152 | 0.0111 | 0.358 | 0.68 | 0.423 | 1.43 | 5.42 (inactive) | 0.455 | -0.0994 |
| Cc1ccc(S[C@]2(C(=O)O)CC(=O)N(C(C)C)[C@@H]2c2ccc(CO)cc2)cc1 | 0.125 | 0.552 | -0.172 | -0.0563 | -0.445 | -0.226 | 0.751 | -0.175 (inactive) | -0.735 | -0.189 |
| CC(C)[Si](C#CCCCC#N)(Oc1ccccc1Br)C(C)C | -0.517 | 0.14 | -0.182 | 0.151 | 0.266 | 0.151 | 0.204 | 0.382 (inactive) | 0.155 | 0.316 |
| CN1C(=O)C2C=CC(C(O)c3ccc(F)cc3)N(N(c3ccccc3)c3ccccc3)C2C1=O (stereo not given) | 0.5 | -0.123 | -0.0446 | 0.122 | 0.822 | 1.28 | 1.03 | -0.368 (inactive) | 0.56 | -0.107 |
| CCOC(=O)C[C@H]1[C@H](OC(=O)c2ccc(-c3ccccc3)cc2)[C@@H](NC(=O)c2ccccc2)c2cc(OCCCO)ccc2N1C(=O)Cc1ccc(OC)cc1 | -0.287 | -0.0212 | -0.163 | 0.0185 | -0.639 | -0.31 | -0.198 | -0.304 (inactive) | -0.0166 | -0.374 |
| CC(C)(C)OC(=O)CC[C@@]1(C(=O)N2CCCCC2)N=C(c2ccc(OCCCO)cc2)O[C@@H]1c1ccccc1 | 0.249 | 0.615 | 0.171 | 0.783 | 1.68 | 1.72 | 1.23 | -3.24 (inactive) | 1.12 | -0.0618 |
| CC1CC/C=C\[C@H]2OC34C=CCN(Cc5ccccc5)C(=O)[C@H]3N(C(C)CO)C(=O)[C@@H]4C2C(=O)O1 (stereo not given in full) | -0.504 | -0.33 | -0.138 | 0.0852 | -0.257 | -0.771 | 1.44 | 0.251 (inactive) | -0.021 | -0.0672 |
| COCC(=C=CC[C@H](O)c1cccc(OCCO)c1)C[C@H](O)c1cc(Cl)cc(Cl)c1O | -0.173 | 0.0375 | -0.045 | 0.502 | 0.524 | 0.79 | 1.38 | -0.578 (inactive) | 0.181 | -0.281 |
